Laboratory results as given in PubChem BioAssay (Tox21).
Records with an inconclusive call do not appear. Where a call stands in place of a potency, no number is given. Active and inactive are the calls of the source. Unless noted, the call rests on the fitted dose curve; in most records, active means well fitted curve in the direction sought with a large enough effect in the repeat runs; inconclusive means weak or mixed curves; inactive means no such curve, though single readings can be large; an effect the other way counts as inactive or inconclusive.

Assays:
[1] = qHTS RealTime-Glo MT Cell Viability Assay in HEK293 cells - 24 hour (AID 1224886); conditions: RealTime-Glo luminescence; series mostly up to 76.8 µM; further: nearly all actives have a fitted effect of over 50% in size; further: potency means the concentration at half of the fitted maximal effect; on activity change, negative = cytotoxicity: top concentration of the series differs between compounds
In short: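 HEK293 cells seeded with NanoLuc/prosubstrate reagent, rested 5 h at 37 C, then dosed and kept at 37 C up to 40 h. Nonlytic real-time luminescence from viable cells read at 0, 8, 16, 24, 32 and 40 h.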

[2] = qHTS RealTime-Glo MT Cell Viability Assay in HEK293 cells - 8 hour (AID 1224887); conditions: RealTime-Glo luminescence; series mostly up to 76.8 µM; further: top concentration of the series differs between compounds; nearly all actives have a fitted effect of over 50% in size
In short: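 Nonlytic bioluminescent viability monitoring. HEK293 at 600 cells/well with reagent; 5 h settle; compound transfer by pintool; plates held at 37 C and read at set time points.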

[3] = qHTS assay to identify small molecule antagonists of the estrogen receptor alpha (ER-alpha) signaling pathway using the BG1 cell line in the presence of 0.1 nM 17-beta-estradiol - cell viability counter screen (AID 1259241); conditions: VM7Luc4E2 (BG1) viability, CellTiter-Fluor protease, 22 h, 0.1 nM estradiol agonist added; series mostly up to 92.4 µM; further: nearly all actives have a fitted effect of over 40% in size; further: potency means the concentration at half of the fitted maximal effect
In short: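 Following 5 days in phenol red-free medium with charcoal-stripped serum, VM7Luc4E2 cells received test compounds alongside 0.1 nM 17beta-estradiol (final) at 37C for 22 hr. Live cells were then quantified via protease-substrate fluorescence.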

[4] = qHTS assay to identify small molecule antagonists of the androgen receptor (AR) signaling pathway using the MDA cell line in the presence of 0.5 nM R1881 - cell viability counter screen (AID 1259242); conditions: MDA-kb2 viability, CellTiter-Fluor protease fluorescence, 16 h; series mostly up to 92.4 µM; further: nearly all actives have a fitted effect of over 45% in size; further: potency means the concentration at half of the fitted maximal effect
In short: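 Cytotoxicity toward MDA-kb2 cells is measured by CellTiter-Fluor live-cell protease fluorescence after 16 hr compound exposure at 37C in the presence of 0.5 nM R1881 stimulator.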

[5] = qHTS assay to identify small molecule phospholipidosis (PLD) inducers (AID 1259344; active means well fitted curve in the direction sought with a large enough effect; an effect the other way counts as inactive or inconclusive); conditions: HepG2 phospholipidosis, LipidTOX Red imaging, 24 h; series mostly up to 38.3 µM
In short: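 Phospholipidosis is scored by imaging LipidTOX-stained pits in HepG2 cells exposed to compound for 24 h at 37 C; pit counts and integrated intensities per well and per cell serve as outputs.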

[6] = A CellTox Green Cytotoxicity Assay to monitor cytotoxicity in HEK293 cells - 16 hour (AID 1224888); conditions: CellTox Green fluorescence; series mostly up to 76.8 µM; further: nearly all actives have a fitted effect of over 35% in size
In short: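 Cytotoxicity was tracked continuously in HEK293 cells by a DNA-binding dye excluded from viable cells. Compounds were transferred in DMSO 5 h after seeding; fluorescence was recorded at intervals up to 40 h.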

[7] = qHTS RealTime-Glo MT Cell Viability Assay in HepG2 cells - 0 hour (AID 1224889); conditions: RealTime-Glo luminescence; series mostly up to 76.8 µM; further: nearly all actives have a fitted effect of over 50% in size
In short: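 HepG2 cells (600/well) were dispensed with RealTime-Glo reagents, incubated 5 h at 37 °C, then treated with compounds in DMSO for up to 40 h. Nonlytic NanoLuc luminescence reflecting viable cells was read at each stated time point.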

[8] = molecular target: Estrogen receptor (Homo sapiens) (UniProt P03372); assay: qHTS assay to identify small molecule antagonists of the estrogen receptor alpha (ER-alpha) signaling pathway using the BG1 cell line in the presence of 0.1 nM 17-beta-estradiol (AID 1259244); conditions: VM7Luc4E2 (BG1) ERE-luciferase, antagonist mode, 0.1 nM E2, 22 h; series mostly up to 92.4 µM; further: nearly all actives have a fitted effect of over 50% in size
In short: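 After 5 days in hormone-depleted medium (charcoal-stripped serum, no phenol red), VM7Luc4E2 cells were seeded, incubated 24 h, then co-treated with compound and 0.1 nM (final) estradiol for 22 h before luminescence detection.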

[9] = A CellTox Green Cytotoxicity Assay to monitor cytotoxicity in HepG2 cells - 8 hour (AID 1224890); conditions: CellTox Green fluorescence; series mostly up to 76.8 µM; further: nearly all actives have a fitted effect of over 45% in size
In short: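 Real-time, homogeneous cytotoxicity readout: dead-cell DNA staining by CellTox Green in HepG2 monolayers, fluorescence measured at timed intervals up to 40 h of continuous compound exposure.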

[10] = molecular target: Androgen receptor (Homo sapiens) (UniProt P10275); assay: qHTS assay to identify small molecule antagonists of the androgen receptor (AR) signaling pathway using the MDA cell line in the presence of 0.5 nM R1881 (AID 1259243); conditions: MDA-kb2 MMTV-luciferase, R1881 0.5 nM, 16 h; series mostly up to 42.5 µM; further: nearly all actives have a fitted effect of over 50% in size
In short: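 Steps: seed MDA-kb2 cells, incubate 5 hr at 37C; pin-transfer compounds in DMSO; add R1881 to 0.5 nM final; incubate 16 hr; add ONE-Glo, wait 30 min at room temperature; read luminescence.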

Sequence of Estrogen receptor (Homo sapiens) (P03372 whole entry, looked up): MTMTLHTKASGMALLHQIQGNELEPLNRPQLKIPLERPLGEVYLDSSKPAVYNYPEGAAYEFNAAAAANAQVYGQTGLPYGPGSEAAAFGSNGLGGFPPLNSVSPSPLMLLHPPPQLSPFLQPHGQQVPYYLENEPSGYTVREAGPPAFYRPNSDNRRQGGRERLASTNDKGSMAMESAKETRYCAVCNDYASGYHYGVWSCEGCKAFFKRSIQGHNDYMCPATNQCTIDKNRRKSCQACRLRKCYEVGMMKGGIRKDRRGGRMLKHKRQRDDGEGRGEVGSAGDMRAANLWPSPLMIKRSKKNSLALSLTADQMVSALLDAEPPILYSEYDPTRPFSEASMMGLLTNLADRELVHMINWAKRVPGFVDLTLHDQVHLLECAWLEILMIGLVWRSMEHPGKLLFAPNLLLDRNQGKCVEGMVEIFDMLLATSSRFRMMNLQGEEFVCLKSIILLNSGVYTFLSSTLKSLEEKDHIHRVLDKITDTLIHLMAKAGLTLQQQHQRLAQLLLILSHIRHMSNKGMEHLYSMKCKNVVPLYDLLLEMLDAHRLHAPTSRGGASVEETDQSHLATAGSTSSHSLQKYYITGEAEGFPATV
Sequence of Androgen receptor (Homo sapiens) (P10275 whole entry, looked up): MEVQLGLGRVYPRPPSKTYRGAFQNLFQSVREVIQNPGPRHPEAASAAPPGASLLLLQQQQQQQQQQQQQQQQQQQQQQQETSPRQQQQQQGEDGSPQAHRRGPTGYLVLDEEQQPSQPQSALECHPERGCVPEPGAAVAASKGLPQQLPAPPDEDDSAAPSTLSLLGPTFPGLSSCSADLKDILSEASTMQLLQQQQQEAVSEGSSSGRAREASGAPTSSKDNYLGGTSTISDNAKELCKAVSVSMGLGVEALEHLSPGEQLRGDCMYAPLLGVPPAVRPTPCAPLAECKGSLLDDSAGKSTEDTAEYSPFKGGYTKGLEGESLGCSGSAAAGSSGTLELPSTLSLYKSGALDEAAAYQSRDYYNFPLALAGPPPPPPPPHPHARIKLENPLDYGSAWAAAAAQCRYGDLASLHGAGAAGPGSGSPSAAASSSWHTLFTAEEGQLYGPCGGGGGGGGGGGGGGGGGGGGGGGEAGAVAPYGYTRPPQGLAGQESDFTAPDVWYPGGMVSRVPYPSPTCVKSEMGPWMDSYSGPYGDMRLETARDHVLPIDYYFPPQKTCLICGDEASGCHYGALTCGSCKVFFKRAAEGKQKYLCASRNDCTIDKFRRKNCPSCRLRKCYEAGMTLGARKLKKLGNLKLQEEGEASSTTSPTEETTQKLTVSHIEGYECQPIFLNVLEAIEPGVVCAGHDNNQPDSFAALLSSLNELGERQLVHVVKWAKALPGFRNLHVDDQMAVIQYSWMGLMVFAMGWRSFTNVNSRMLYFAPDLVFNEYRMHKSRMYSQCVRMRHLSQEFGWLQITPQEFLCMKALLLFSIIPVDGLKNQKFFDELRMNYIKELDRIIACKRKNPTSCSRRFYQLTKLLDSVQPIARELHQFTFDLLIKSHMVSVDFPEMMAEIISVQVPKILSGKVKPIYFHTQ

## O=C(O)Cc1cccc(-c2cc(CCCCCCc3ccc(O[C@H]4O[C@H](CO)[C@@H](O)[C@H](O)[C@@H]4O)c(-c4cccc(CC(=O)O)c4)c3)ccc2O[C@H]2O[C@H](CO)[C@@H](O)[C@H](O)[C@@H]2O)c1
[1]
  activity change, negative = cytotoxicity: -1.38% [at 0.29 µM] (inactive)
[2]
  activity change, negative = cytotoxicity: 11.8% [at 0.29 µM] (inactive)
[3]
  activity change, negative = cytotoxicity: -0.713% [at 0.349 µM] (inactive)
[4]
  viability change, negative = cytotoxic: -0.767% [at 0.349 µM] (inactive)
[5]
  outcome: inactive

## CO[Si](CCCCl)(OC)OC
[1]
  Potency: inactive
[6]
  Potency: inactive
[7]
  Potency: inactive
[3]
  Potency: inactive
[4]
  Potency: inactive
[8]
  Potency: inactive

## COc1ccc(N=Nc2cc(C)c(N=Nc3ccc(S(=O)(=O)O)cc3)cc2OC)cc1
[1]
  Potency: inactive
[2]
  Potency: inactive
[9]
  Potency: inactive
[3]
  Potency: 68.6 µM (active)
[4]
  Potency: 48.6 µM (active)

## NCCc1ccn[nH]1
[1]
  Potency: inactive
[2]
  Potency: inactive
[7]
  Potency: inactive
[3]
  Potency: inactive
[4]
  Potency: inactive
[10]
  outcome: inactive
[8]
  Potency: inactive
[5]
  outcome: inactive

## CC(=O)c1ccc2c(c1)CCCC2
[1]
  Potency: inactive
[2]
  Potency: inactive
[7]
  Potency: inactive
[9]
  Potency: inactive
[3]
  Potency: inactive
[4]
  Potency: inactive
[8]
  Potency: inactive

## O=C(Oc1ccccc1C(=O)O)c1ccccc1O
[1]
  Potency: inactive
[2]
  Potency: inactive
[7]
  Potency: inactive
[9]
  Potency: inactive
[3]
  Potency: inactive
[4]
  Potency: inactive
[8]
  Potency: inactive
[5]
  outcome: inactive

## Nc1cc(Cl)cc(S(=O)(=O)O)c1O
[1]
  Potency: inactive
[2]
  Potency: inactive
[7]
  Potency: inactive
[9]
  Potency: inactive
[3]
  Potency: inactive
[4]
  Potency: inactive
[8]
  Potency: inactive

## C[C@H]1O[C@H](O[C@H]2[C@H](O)[C@@H](O)[C@@H](O[C@H]3[C@H](O)[C@@H](O)[C@H](O)O[C@@H]3CO)O[C@@H]2CO)[C@H](O)[C@@H](O)[C@@H]1N[C@H]1C=C(CO)[C@@H](O)[C@H](O)[C@H]1O
[1]
  Potency: inactive
[2]
  Potency: inactive
[9]
  Potency: inactive
[3]
  Potency: inactive
[4]
  Potency: inactive
[5]
  outcome: inactive

## CCC(O)C(C)(C)C (stereo not drawn)
[1]
  Potency: inactive
[2]
  Potency: inactive
[7]
  Potency: inactive
[9]
  Potency: inactive
[3]
  Potency: inactive
[4]
  Potency: inactive
[8]
  Potency: inactive

## CN(C1CCCCC1)S(=O)(=O)c1ccccc1N
[2]
  Potency: inactive
[6]
  Potency: inactive
[7]
  Potency: inactive
[9]
  Potency: inactive
[3]
  Potency: inactive
[4]
  Potency: inactive

## O=C(O)CCNC(=O)c1ccccc1
[1]
  Potency: inactive
[2]
  Potency: inactive
[9]
  Potency: inactive
[3]
  Potency: inactive
[4]
  Potency: inactive
[8]
  Potency: inactive
[5]
  outcome: inactive

## CNCc1ccccc1
[1]
  Potency: inactive
[2]
  Potency: inactive
[7]
  Potency: inactive
[9]
  Potency: inactive
[3]
  Potency: inactive
[4]
  Potency: inactive
[5]
  outcome: inactive

## CCCCCN(CCCOC)C(=O)C(CCC(=O)O)NC(=O)c1ccc(Cl)c(Cl)c1 (stereo not drawn)
[1]
  Potency: inactive
[2]
  Potency: inactive
[7]
  Potency: inactive
[3]
  Potency: inactive
[4]
  Potency: inactive
[8]
  Potency: inactive

## c1ccc(CNc2ncnc3nc[nH]c23)cc1
[6]
  Potency: inactive
[7]
  Potency: inactive
[3]
  Potency: inactive
[4]
  Potency: inactive

## O=CO
[1]
  activity change, negative = cytotoxicity: 1.22% [at 6.97 µM] (inactive)
[2]
  activity change, negative = cytotoxicity: 8.18% [at 6.97 µM] (inactive)
[9]
  cytotoxicity increase: -4.28% [at 6.97 µM] (inactive)
[3]
  activity change, negative = cytotoxicity: -0.2% [at 8.39 µM] (inactive)
[4]
  viability change, negative = cytotoxic: 2.31% [at 8.39 µM] (inactive)

## C[C@H](CCC(=O)NCC(=O)O)[C@H]1CC[C@H]2[C@@H]3[C@H](O)C[C@@H]4C[C@H](O)CC[C@]4(C)[C@H]3C[C@H](O)[C@]12C
[1]
  Potency: 13.4 µM (active)
[2]
  Potency: inactive
[9]
  Potency: inactive
[3]
  Potency: inactive
[4]
  Potency: inactive

## CCOC(=O)CCCCCCCCC(=O)OCC
[1]
  Potency: inactive
[2]
  Potency: inactive
[9]
  Potency: inactive
[3]
  Potency: inactive
[4]
  Potency: inactive
[8]
  Potency: inactive

## CCCC(C)CC (stereo not drawn)
[1]
  Potency: inactive
[2]
  Potency: inactive
[3]
  Potency: inactive
[4]
  Potency: inactive

## COc1cc2c3cc1Oc1cc(ccc1O)C[C@@H]1c4c(cc(OC)c(O)c4Oc4ccc(cc4)C[C@@H]3N(C)CC2)CC[N+]1(C)C
[1]
  Potency: inactive
[2]
  Potency: inactive
[7]
  Potency: inactive
[3]
  Potency: inactive
[4]
  Potency: inactive
[5]
  outcome: inactive

## COC(/C=C(\C)CCC=C(C)C)OC
[1]
  Potency: inactive
[2]
  Potency: inactive
[7]
  Potency: inactive
[9]
  Potency: inactive
[3]
  Potency: inactive
[4]
  Potency: inactive
[8]
  Potency: inactive

## CC(C)COC(=O)CC(C(=O)OCC(C)C)S(=O)(=O)O (stereo not drawn)
[1]
  Potency: inactive
[2]
  Potency: inactive
[7]
  Potency: inactive
[9]
  Potency: inactive
[3]
  Potency: inactive
[4]
  Potency: inactive
[8]
  Potency: inactive

## CCc1nccnc1C
[1]
  Potency: inactive
[2]
  Potency: inactive
[7]
  Potency: inactive
[9]
  Potency: inactive
[3]
  Potency: inactive
[4]
  Potency: inactive
[8]
  Potency: inactive

## C[Si]1(C)N[Si](C)(C)N[Si](C)(C)N1
[1]
  Potency: inactive
[2]
  Potency: inactive
[9]
  Potency: inactive
[3]
  Potency: inactive
[4]
  Potency: inactive
[8]
  Potency: inactive

## CN[C@@H]1[C@@H](O)[C@@H](O[C@@H]2[C@H](O)[C@H](O[C@H]3OC(CN)=CC[C@H]3N)[C@@H](N)C[C@H]2N)OCC1(C)O (stereo partly drawn)
[1]
  Potency: inactive
[2]
  Potency: inactive
[7]
  Potency: inactive
[9]
  Potency: inactive
[3]
  Potency: inactive
[4]
  Potency: inactive
[5]
  outcome: inactive

## CC(=O)N1CCN(c2ccc(O)cc2)CC1
[1]
  Potency: inactive
[2]
  Potency: inactive
[7]
  Potency: inactive
[9]
  Potency: inactive
[3]
  Potency: inactive
[4]
  Potency: inactive
[10]
  outcome: inactive
[8]
  Potency: inactive

## Oc1ccccc1Cc1ccccc1O
[6]
  Potency: inactive
[3]
  Potency: inactive
[4]
  Potency: inactive
[8]
  Potency: inactive

## O=C1CC[C@H](C(=O)N2CCCCC2)N1
[1]
  Potency: inactive
[2]
  Potency: inactive
[9]
  Potency: inactive
[3]
  Potency: inactive
[4]
  Potency: inactive
[8]
  Potency: inactive
[5]
  outcome: inactive

## Nc1cc(C(=O)O)ccc1Cl
[1]
  Potency: inactive
[2]
  Potency: inactive
[7]
  Potency: inactive
[9]
  Potency: inactive
[3]
  Potency: inactive
[4]
  Potency: inactive
[10]
  outcome: inactive
[8]
  Potency: inactive

## Nc1ccc(S(=O)(=O)Nc2ccccn2)cc1
[1]
  Potency: inactive
[2]
  Potency: inactive
[7]
  Potency: inactive
[9]
  Potency: inactive
[3]
  Potency: inactive
[4]
  Potency: inactive
[10]
  outcome: inactive
[8]
  Potency: inactive
[5]
  outcome: inactive

## COCC(=O)Nc1c(I)c(C(=O)NCC(O)CO)c(I)c(C(=O)N(C)CC(O)CO)c1I (stereo not drawn)
[6]
  Potency: inactive
[7]
  Potency: inactive
[9]
  Potency: inactive
[3]
  Potency: inactive
[4]
  Potency: inactive
[10]
  outcome: inactive
[8]
  Potency: inactive
[5]
  outcome: inactive

## OCCCCCCCl
[1]
  Potency: inactive
[2]
  Potency: inactive
[7]
  Potency: inactive
[3]
  Potency: inactive
[4]
  Potency: inactive
[8]
  Potency: inactive

## CC(=O)OC(C(=O)c1ccccc1)c1ccccc1 (stereo not drawn)
[6]
  Potency: inactive
[7]
  Potency: inactive
[9]
  Potency: inactive
[3]
  Potency: inactive
[4]
  Potency: inactive
[10]
  outcome: inactive
[8]
  Potency: inactive

## Cc1nc([N+](=O)[O-])cn1-c1ccc([N+](=O)[O-])cc1
[1]
  Potency: inactive
[2]
  Potency: inactive
[7]
  Potency: inactive
[3]
  Potency: inactive
[4]
  Potency: inactive
[8]
  Potency: inactive
[5]
  outcome: inactive
